An excerpt weighted towards active compounds, which were near 11% of everything screened.
NS1 function inh: inhibitors of influenza NS1 protein function; Potency, µM (series often up to 46.1 µM), inactives show at the top dose activity, positive = more growth; 0.4% of 270,000 active; calls by dose curve; also: actives are rising curves; nearly all actives have a fitted effect of over 50% in size
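A cell-based growth assay was used: compounds that relieve NS1-induced slow growth of budding yeast raise OD600. Assay medium was yeast nitrogen base with ammonium sulphate and -URA supplement, pH 6.0, with 2% galactose.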
Pf growth 48h: inhibits P. falciparum growth in the first generation, 48 h; 5.9% of 310,000 active; P. falciparum luciferase growth in erythrocytes, 48 h; Potency, µM (titrated, usually from 28.7 µM), inactives show at the highest dose activity change, negative = inhibition, actives largely listed as inhibitors; also: % is scaled to controls: 0 for no effect and ±100 for the full control effect
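Read-out is firefly luciferase luminescence from an integrated reporter in P. falciparum, so falling signal marks reduced parasite growth. Infected erythrocytes were at 2% hematocrit and 0.1% parasitemia (final) in Albumax-supplemented RPMI 1640.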
Pf growth 96h: inhibits malaria parasite growth, 96 h | Potency, µM (titrated, usually from 28.7 µM), without a hit: at the top dose activity change, negative = inhibition, most hits filed as inhibitors | P. falciparum luciferase reporter growth, 96 h | 6.9% of 320,000 active; also: % is scaled to controls: 0 for no effect and ±100 for the full control effect
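Erythrocytes infected with luciferase-expressing P. falciparum were dispensed at 2% hematocrit and 0.05% parasitemia (final), then incubated with compounds 96 hours at 37 C in 5% CO2. Luminescence after detection reagent addition reported growth.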
Vaccinia Venus: inhibitors of vaccinia virus (Venus reporter). Vaccinia virus Venus reporter expression, fluorescence. Potency, µM (top dose mostly 36.5 µM), for inactives: at the top dose activity change, negative = inhibition, hits mostly inhibitors. 0.46% of 330,000 active; calls by dose curve; tested in A549 cells; also: % is scaled to controls: 0 for no effect and ±100 for the full control effect; nearly all actives have a fitted effect of over 30% in size
HCV inh: blocks hepatitis C virus | Huh7.5.1 HCVcc-Cre infection, luciferase reporter, 44 h | Potency, µM (series often up to 41.8 µM), inactives show at the top dose activity change, negative = inhibition, most hits filed as inhibitors | 3.4% of 340,000 active; also: % is scaled to controls: 0 for no effect and ±100 for the full control effect
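Compounds are dispensed onto cells plated 4 h earlier at 1,000 per well, with HCVcc-Cre virus (about 0.5 moi) added next. Following 44 h of culture, luminescent signal is measured for 15 sec after 15 min with substrate at room temperature.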
Vaccinia mCherry: inhibitors of vaccinia virus infection (mCherry reporter signal) | Vaccinia virus mCherry reporter infection, fluorescence | Potency, µM (doses to about 36.5 µM), without a hit: at the highest dose activity change, negative = inhibition, most hits filed as inhibitors | 0.63% of 310,000 active; calls by dose curve; tested in A549 cells; also: % is scaled to controls: 0 for no effect and ±100 for the full control effect; nearly all actives have a fitted effect of over 35% in size
* marks the source's active call; other numbers are inactive results; i = inactive; ? = inconclusive; . = no result given; [ ] = remark or other dose. Unless noted, calls follow the shape of the dose curve; as a rule, active = well fitted inhibition curve with a large enough effect; inconclusive = small, poorly fitted or top-dose-only effect, or another doubt; inactive = no such curve, though single readings can be large or run the other way. Potency is read from the fitted curve at half-maximal effect.

SMILES	NS1 function inh	Pf growth 48h	Pf growth 96h	Vaccinia Venus	HCV inh	Vaccinia mCherry
Cc1ccccc1OC1C(=O)N(Cc2ccc3c(c2)OCO3)C1c1sccc1C (configuration not stated)	9%	?	13µM*	?	?	-20%
CCn1c2ccccc2c2cc(NC(=O)c3cccc([N+](=O)[O-])c3)ccc21	4%	?	41%	-29%	2.2µM*	-22%
O=C(N/N=C/c1ccc(OCc2ccc(F)cc2)cc1)c1ccccc1	.	1.2µM*	-5%	-18%	-10%	?
C=CCNC(=S)Nc1ccc(OC(F)F)c(Cl)c1	.	-7%	-16%	-9%	11µM*	-20%
CCOC(=O)N1CCN(c2nc3ccccc3nc2C(C#N)C(=O)NCCc2ccccc2)CC1 (configuration not stated)	-44%	7.4µM*	?	-6%	3%	.
CCn1c(=O)c2cc(C(=O)N(C)CC(OC)OC)sc2c2ccccc21	-9%	?	56%	.	11µM*	.
CC(C)OCCCNc1nc2c(cnn2C)c(=O)[nH]1	.	.	.	-24%	-20%	i
Cc1[nH]nc2c1C(c1ccc(F)cc1)C(C#N)=C(N)O2 (configuration not stated)	5%	9%	?	-4%	12%	-11%
COc1ccccc1Nc1nc(N)nc(CN2CCN(Cc3ccc4c(c3)OCO4)CC2)n1	1%	?	0%	-6%[7.34 µM]	-11%	?
CCOC(=O)/C=C/C(=O)Nc1ccccc1-c1ccccc1NC(=O)/C=C/C(=O)OCC	2%	4.7µM*	?	-14%	13µM*	-8%
CCOc1ccc2[nH]c3c(NCCOC)ncnc3c2c1	5%	5%	?	.	-11%	.
C/C(=N/N=C1/NC(=O)CC(C(=O)Nc2ccccc2)S1)c1cccs1 (configuration not stated)	-6%	10µM*	9.3µM*	.	5%	.
O=C(C1=C[C@@H](c2coc3ccccc3c2=O)C[C@@H](OCCCCO)O1)N1CCN(Cc2ccccc2)CC1	-10%	?	?	-14%	11%	0%
Cc1ccc(NC(=O)c2ccc(Nc3ccccc3F)nc2)cc1	9%	68%	5.9µM*	.	?	.
CCCC(c1nnnn1C(C)(C)CC)N1CCN(C(=O)c2ccco2)CC1 (configuration not stated)	-11%	-10%	?	-11%	-5%	-11%
CC(=O)Nc1ccc(N(C(=O)Cc2c[nH]c3ccccc23)C(C(=O)NC2CCCCC2)c2ccco2)cc1 (configuration not stated)	25%	?	2%	?	?	-35%
O=C(NCCCN1CCOCC1)c1cn(-c2ccccc2)nc1-c1cccs1	-1%	.	-28%	?	-2%	.
O=C(NCc1cccnc1)Nc1cccc(NC(=O)NCc2cccnc2)c1	-3%	-3%	.	.	-2%	.
CC(=O)Nc1ccc(NC(=O)CCn2nnc3ccccc32)cc1	-5%	9.3µM*	-3%	-13%	2%	-4%
COc1cccc(CN(C)CC(=O)Nc2cccc(S(=O)(=O)N(C)c3ccccc3)c2)c1OC	.	.	.	-14%	?	-25%
Cc1ccn2c(Nc3ccccc3C)c(-c3ccncc3)nc2c1	-18%	?	2%	-24%	-24%	?
O=c1c2cc3c(cc2nc2sc(Nc4cccc([N+](=O)[O-])c4)nn12)OCO3	.	.	.	-8%	.	i
CCOC(=O)c1cnc(-n2nc(C)cc2C)nc1NC	-31%	0%	-23%[5.75 µM]	.	-13%	.
O=C(Cc1nc2ccccc2[nH]1)c1ccc([N+](=O)[O-])cc1	7%	1.9µM*	2.9µM*	-12%	-11%	?
COc1ccc(CN(CC(=O)NCc2ccc(F)cc2)C(=O)CCC(=O)Nc2nccs2)cc1	13%	11%	4.7µM*	-3%	14%	-17%
SMILES	NS1 function inh	Pf growth 48h	Pf growth 96h	Vaccinia Venus	HCV inh	Vaccinia mCherry
Cc1ccc2nc(SCC(=O)Nc3cccnc3Cl)[nH]c2c1	.	-29%	-20%	-7%	?	i
O=C(N/N=C\c1ccco1)Nc1cccc(Cl)c1	-19%	152%	57%	5%	0%	?
O=C(c1ccc(NC2=NC3CS(=O)(=O)CC3S2)cc1)N1CCN(c2ccc(F)cc2)CC1 (configuration not stated)	-2%	21%	-22%	-14%	5%	-1%
COc1ccc(-c2csc(Nc3cc(C)ccn3)n2)cc1C	6%	?	-18%	.	13µM*	.
Cc1c(C)c2ccc(OC(C)C(=O)NC3CC(C)(C)NC(C)(C)C3)cc2oc1=O (configuration not stated)	-21%	?	4%	-14%	5%	-11%
CCC1CN(C(=O)N2CCC(C(=O)NCc3ccc(C)o3)CC2)c2ccccc2O1 (configuration not stated)	3%	-4%	9.3µM*	-8%	-27%	-3%
CN(Cc1ccccc1)S(=O)(=O)c1ccc2[nH]c(=O)oc2c1	11%	27%	5%	-10%	5%	?
COc1cccc(NC(=O)C(=O)NCCC2CCCCN2S(=O)(=O)c2ccccc2)c1 (configuration not stated)	.	43%	-50%	-17%	4µM*	-24%
Cc1[nH]c2ccc(F)cc2c1CCN(Cc1cccnc1)C(=S)Nc1ccc(F)cc1	.	4.1µM*	7.4µM*	.	?	.
Cc1ccc(S(=O)(=O)NCc2ccc(N3CCN(C(=O)OC(C)(C)C)CC3)cc2)cc1	-13%	13µM*	4.1µM*	-5%	?	-12%
COc1cc2c(cc1NC(=S)Nc1cccc(C(F)(F)F)c1)oc1ccccc12	-2%	?	.	-23%	10µM*	?
CC(C)NC(=S)N(CCc1ccncc1)C(C)C	.	-4%	1.3µM*	-12%	9%	i
CCc1nnc(NC(=O)Nc2ccc(Cl)cc2)s1	5%	?	?	-7%	-15%	-4%
CC1CCN(Cc2c(O)ccc3c(=O)c(-c4nc5ccccc5s4)c(N)oc23)CC1	17%	0.26µM*	?	.	?	.
O=C(Cn1nc(-c2ccc(Cl)cc2)ccc1=O)NCC1CCCO1 (configuration not stated)	-5%	.	55%	-13%	-4%	-5%
O=C(NC(=S)Nc1ncccn1)c1ccccc1Cl	16%	20%	57%	-3%	6%	i
Cc1ccccc1-c1nc(CN2CCC(C(=O)NCCC3=CCCCC3)CC2)c(C)o1	-3%	?	.	.	6.3µM*	.
CCOC(=O)C1=C(COc2ccccc2)NC(=O)NC1c1ccc(Br)cc1 (configuration not stated)	10%	?	3.3µM*	?	-9%	i
Cc1ccc(N/N=C/c2ccc(N3CCOCC3)cc2)cc1C	1%	-16%	10µM*	-16%	-7%	.
CCOc1ccc(C2C(C#N)=C(N)Oc3cc(C)n(CCN(C)C)c(=O)c32)cc1OCC (configuration not stated)	4%	5%	12µM*	.	10%	.
CN1[C@@H]2CC[C@H]1CC(OC(=O)c1c[nH]c3ccccc13)C2 (some centres not stated)	.	.	.	-12%	-21%	-4%
O=C(Nc1ccc(S(=O)(=O)N2CCOCC2)cc1)c1nn(-c2ccc(F)cc2)ccc1=O	-5%	?	?	.	11%	.
